Test systems include HCT-15 colon; HT29 colon; SNB-75 CNS; SNB-19 CNS; U251 CNS; PC-3 prostate; SK-MEL-5 melanoma; UACC-62 melanoma; LOX IMVI melanoma; SK-MEL-28 melanoma; SK-MEL-2 melanoma; EKVX NSCLC; SN12C renal; UO-31 renal; TK-10 renal; ACHN renal; CAKI-1 renal; A498 renal; MOLT-4 leukemia; CCRF-CEM leukemia.
Assay in all cases: NCI-60 one-dose screen, 48 h (100 = growth as untreated, 0 = no growth, -100 = all killed)
Common to all, as to conditions: 10 µM

About 83,000 compounds went through this panel and 20% of them were active in at least one assay; those are over-represented in the sample as a whole.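 Compound tested at a single concentration for 48 hours in 96-well plates; a percent growth value below 10 was scored as active.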 Values without a mark were called inactive. Activity calls are given as the source filed them.

Consider `O=C(CN1CCN(c2ncnc3c2cnn3-c2ccccc2)CC1)Nc1nncs1`, for which the growth with HCT-15 colon is -30.7% (active); in the experiment with HT29 colon it was -61.5% (active); in the experiment on SNB-75 CNS, -75% (active); with SNB-19 CNS it was 58.4%; in the experiment with U251 CNS, -72.5% (active); in the experiment on PC-3 prostate, -36.1% (active). Also, the growth is 29.4% in the experiment with SK-MEL-5 melanoma; 17.4% in the experiment with UACC-62 melanoma; -87.4% (active) with LOX IMVI melanoma; 72.3% in the experiment on SK-MEL-28 melanoma; 28% in the experiment with SK-MEL-2 melanoma; -44.8% (active) in the experiment on EKVX NSCLC. Further, the growth is -54.7% (active) with SN12C renal; -97.2% (active) in the experiment on UO-31 renal; -56.5% (active) in the experiment on TK-10 renal; -87.5% (active) in the experiment on ACHN renal; -95.7% (active) with CAKI-1 renal; 49% in the experiment on A498 renal. In addition, the growth with MOLT-4 leukemia is 3.73% (active).

As for `Cc1cccc2cc(-c3cc(-c4ccccc4)nc(=O)[nH]3)c(Cl)nc12`, the growth was 64.1% with HCT-15 colon; 107% with HT29 colon; 89.1% with SNB-75 CNS; 68% with SNB-19 CNS; 62.6% with U251 CNS; 77.6% with PC-3 prostate. The growth with SK-MEL-5 melanoma is 96.3%; with UACC-62 melanoma, 80.1%; in the experiment with LOX IMVI melanoma, 54.1%; with SK-MEL-28 melanoma it was 103%; in the experiment with SK-MEL-2 melanoma, 102%; in the experiment on EKVX NSCLC it was 84.6%. The growth in the experiment on SN12C renal is 84%; in the experiment on TK-10 renal, 110%; with ACHN renal, 91.8%; in the experiment with CAKI-1 renal it was 87.2%; in the experiment with A498 renal, 94.5%; in the experiment with CCRF-CEM leukemia, 8.46% (active). Further, the growth in the experiment on MOLT-4 leukemia was 61.3%.

On to `N#Cc1c(NC(=O)c2ccc(C(O)(C(F)(F)F)C(F)(F)F)cc2)sc2c1CCC(=O)C2`, for which the growth with HCT-15 colon is -68.7% (active); with HT29 colon it was -34.5% (active); in the experiment with SNB-75 CNS it was 16.9%; in the experiment on SNB-19 CNS, -15.9% (active); with U251 CNS it was -91.1% (active); in the experiment on PC-3 prostate, -44.8% (active). For the same molecule, the growth with SK-MEL-5 melanoma was -99.1% (active); in the experiment on UACC-62 melanoma it was -88.3% (active); in the experiment with LOX IMVI melanoma it was -96.4% (active); with SK-MEL-28 melanoma, -87.1% (active); in the experiment on SK-MEL-2 melanoma, -27.4% (active); in the experiment on EKVX NSCLC, -89.6% (active). In addition, the growth was -98.8% (active) in the experiment on UO-31 renal; 2.24% (active) with TK-10 renal; -98.3% (active) in the experiment with ACHN renal; -68.9% (active) in the experiment on CAKI-1 renal; 13.6% in the experiment on A498 renal; 1.92% (active) in the experiment on CCRF-CEM leukemia. Further, the growth in the experiment with MOLT-4 leukemia was -40.9% (active).

Take `O=C1Nc2ccc(Cl)cc2/C1=C/c1ccc(OCc2ccc(Br)cc2F)cc1`: the growth was 45.7% in the experiment with HCT-15 colon; 40.5% in the experiment on HT29 colon; 18.3% in the experiment on SNB-75 CNS; 23% in the experiment on SNB-19 CNS; -5.75% (active) with U251 CNS; 41.4% with PC-3 prostate. Also, the growth was 32.6% in the experiment on SK-MEL-5 melanoma; 32.5% in the experiment with UACC-62 melanoma; 7.62% (active) in the experiment with LOX IMVI melanoma; 63.7% in the experiment on SK-MEL-28 melanoma; 80% in the experiment with SK-MEL-2 melanoma; 41% with EKVX NSCLC. The growth was 34.2% in the experiment with SN12C renal; 18.6% in the experiment with TK-10 renal; 3.32% (active) in the experiment with ACHN renal; 28.9% in the experiment with CAKI-1 renal; 4.76% (active) in the experiment on A498 renal; 43.1% in the experiment with CCRF-CEM leukemia. Also, in the experiment with MOLT-4 leukemia, the growth was 63.5%.

Regarding `CCCCCCCCCCCCCCCCCCCC(=O)NCCc1c[nH]c2ccc(OC(=O)CCCC(=O)OCCOOCCOOCCOOCCOOCCOOCCOOCCOOCCOOCCOOCCOOCCOOCCOC)cc12`, the growth in the experiment with HCT-15 colon was 56%; in the experiment with HT29 colon, 63.4%; in the experiment with SNB-75 CNS, 110%; in the experiment on SNB-19 CNS, 69.1%; in the experiment with U251 CNS it was -31.3% (active); in the experiment with PC-3 prostate, 22%. Moreover, the growth in the experiment on SK-MEL-5 melanoma was 99.6%; with UACC-62 melanoma, 67.1%; with LOX IMVI melanoma, 27.2%; in the experiment with SK-MEL-28 melanoma, 88%; in the experiment on SK-MEL-2 melanoma, 78.1%; with EKVX NSCLC it was 83.1%. Besides, the growth was 17.4% in the experiment with SN12C renal; 45.4% with UO-31 renal; 120% in the experiment on TK-10 renal; 59.9% with ACHN renal; 73.7% in the experiment with CAKI-1 renal; 116% in the experiment on A498 renal. Further, the growth in the experiment on MOLT-4 leukemia is -4.66% (active).

On to `Cc1nc2c(cnn2-c2ccccc2)c(=O)n1-c1ccc(NC(=O)c2ccc(F)cc2)cc1`, for which the growth was 66.1% in the experiment on HCT-15 colon; 63.5% in the experiment with HT29 colon; 64.5% with SNB-75 CNS; 80.4% in the experiment on SNB-19 CNS; 81.1% in the experiment on U251 CNS; 53.1% in the experiment with PC-3 prostate. Besides, the growth with SK-MEL-5 melanoma was -15.4% (active); with UACC-62 melanoma, 63.1%; with LOX IMVI melanoma it was 61.8%; with SK-MEL-28 melanoma, 83.8%; in the experiment with SK-MEL-2 melanoma, 77.9%; with EKVX NSCLC it was 30.2%. Moreover, the growth in the experiment with SN12C renal is 74.4%; in the experiment with TK-10 renal, 71%; in the experiment on ACHN renal, 61%; in the experiment on CAKI-1 renal, 65.7%; with A498 renal it was 86.8%; in the experiment with CCRF-CEM leukemia, 34.8%. The growth with MOLT-4 leukemia is 5.38% (active).

In the case of `N#Cc1c(NC(=O)c2cccc(C(F)(F)F)c2)sc2c1CCC(O)=C2`, the growth in the experiment with HCT-15 colon is 20.6%; in the experiment on HT29 colon, 80.4%; with SNB-75 CNS, 46.7%; in the experiment on SNB-19 CNS, 42.4%; in the experiment on U251 CNS, 39.7%; in the experiment on PC-3 prostate, 39%. In addition, the growth is -38.3% (active) with SK-MEL-5 melanoma; 11.5% in the experiment with UACC-62 melanoma; 33.9% in the experiment with LOX IMVI melanoma; 33.9% in the experiment on SK-MEL-28 melanoma; -1.48% (active) in the experiment with SK-MEL-2 melanoma; 22.8% with EKVX NSCLC. Also, the growth is 17.6% in the experiment with UO-31 renal; 63.1% in the experiment with TK-10 renal; 31.4% in the experiment with ACHN renal; 44.5% in the experiment with CAKI-1 renal; 69% with A498 renal; 21.9% in the experiment with CCRF-CEM leukemia. The growth with MOLT-4 leukemia is 25.9%.

For `O=C1Nc2ccc(F)cc2/C1=C/c1cccc(OCc2ccccc2)c1`, the growth is 0.287% (active) in the experiment on HCT-15 colon; 20.6% in the experiment with HT29 colon; 66.2% in the experiment on SNB-75 CNS; 23.9% in the experiment with SNB-19 CNS; 6.3% (active) in the experiment with U251 CNS; 20.4% in the experiment on PC-3 prostate. Besides, the growth in the experiment on SK-MEL-5 melanoma was -24.7% (active); with UACC-62 melanoma, 16.5%; in the experiment on LOX IMVI melanoma it was -79.5% (active); with SK-MEL-28 melanoma, 36.2%; with SK-MEL-2 melanoma, -23.1% (active); in the experiment on EKVX NSCLC it was 18.4%. For the same molecule, the growth in the experiment with SN12C renal was 20.2%; with TK-10 renal, 70.9%; with ACHN renal it was 22.4%; in the experiment with CAKI-1 renal it was 25.9%; with A498 renal it was 80.2%; in the experiment with CCRF-CEM leukemia it was -4.49% (active). For the same molecule, the growth with MOLT-4 leukemia is 1.81% (active).

(Values after PubChem BioAssay (NCI).)
